# High-throughput results deposited in PubChem by Johns Hopkins Ion Channel Center.
# Hits are enriched below; roughly 1.6% of the tested compounds scored in any of these assays.
# KCNQ2 inh = inhibitors of rat KCNQ2 potassium channel; B-score at 10 µM; O88943; 310,000 compounds, 1.1% hits; CHO-K1 KCNQ2, FluxOR thallium flux, 20 min; hits give low values;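 active = fluorescence ratio B-score at most minus 3 library SDs, with starting brightness B-score within 2 library SDs, cut at about -5.5 in these data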
# Target sequence (O88943 whole entry, looked up): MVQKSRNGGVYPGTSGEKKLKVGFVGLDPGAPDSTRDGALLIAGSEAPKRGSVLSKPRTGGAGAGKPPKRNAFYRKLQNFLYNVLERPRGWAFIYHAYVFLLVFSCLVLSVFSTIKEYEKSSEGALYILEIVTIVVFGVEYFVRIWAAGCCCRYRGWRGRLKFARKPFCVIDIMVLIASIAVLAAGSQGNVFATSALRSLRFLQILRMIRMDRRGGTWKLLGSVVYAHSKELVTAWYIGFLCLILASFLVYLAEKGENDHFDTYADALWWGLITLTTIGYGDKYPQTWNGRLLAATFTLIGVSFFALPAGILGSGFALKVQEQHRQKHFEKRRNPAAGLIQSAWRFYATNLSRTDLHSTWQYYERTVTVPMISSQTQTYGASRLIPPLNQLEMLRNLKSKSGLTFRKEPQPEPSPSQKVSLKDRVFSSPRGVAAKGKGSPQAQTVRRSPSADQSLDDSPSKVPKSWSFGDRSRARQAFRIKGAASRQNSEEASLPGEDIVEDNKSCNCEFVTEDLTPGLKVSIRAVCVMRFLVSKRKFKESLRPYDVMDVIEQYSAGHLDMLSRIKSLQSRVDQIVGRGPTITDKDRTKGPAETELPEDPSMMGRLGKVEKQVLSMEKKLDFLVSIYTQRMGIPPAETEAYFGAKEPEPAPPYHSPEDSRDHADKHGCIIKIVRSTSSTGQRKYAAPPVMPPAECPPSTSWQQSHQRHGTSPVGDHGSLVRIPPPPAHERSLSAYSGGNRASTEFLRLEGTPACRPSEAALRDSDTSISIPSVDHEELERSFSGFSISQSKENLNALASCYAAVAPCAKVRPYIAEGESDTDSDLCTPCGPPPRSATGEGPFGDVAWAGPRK
# KCNQ2 pot = potentiators of rat KCNQ2 potassium channel | O88943 | CHO-K1 KCNQ2, FluxOR thallium flux fluorescence; hits give high values | B-score at 10 µM | 310,000 compounds, 0.54% hits;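 active = fluorescence ratio B-score at least 3 SD of library B-scores, with initial fluorescence B-score within 3 of them, cut at about 5.3 in these data; same plate scores as AID 2156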;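 also: B-score of peak minus minimum over baseline fluorescence ratio after K+ and Tl+ stimulus; positive B-score means potentiation of KCNQ2 with more thallium influx and brighter signal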
# * marks the source's active call; other numbers are inactive results; i = inactive; nt = no result shown.
SMILES,KCNQ2 inh,KCNQ2 pot
COC(=O)c1c(NC(=O)c2ccccc2N(C)S(=O)(=O)c2ccccc2)sc2c1CCCC2,i,nt
Cn1c(SCC(=O)N2CCCC2=O)nc2ccccc21,i,nt
COc1ccccc1C(=O)Nc1ccnn1C1CCN(Cc2ccn[nH]2)CC1,i,nt
COc1ccccc1NC(=O)CN1CCN(c2ccccc2OC)CC1,i,1.5
CCOC(=O)c1ccc(NC(=S)NCCc2ccc(F)cc2)cc1,i,0.83
O=C(Cc1csc(-c2ccccc2)n1)NCc1ccc(F)cc1,i,nt
Cc1cc(-c2ccccc2)nc2cc(C(=O)N(Cc3ccccc3)Cc3ccccc3)nn12,-7.2*,-7.2
COc1ccc(CN(C(=O)c2snc(C(N)=O)c2N)C(C(=O)NC2CCCC2)c2cc(OC)ccc2OC)cc1 (centres undefined),i,nt
CN1/C(=C\C(=S)NC(=O)c2ccc([N+](=O)[O-])cc2)C(C)(C)c2ccccc21,i,nt
Cc1ccc(-c2nnc(N3CCN(C(=O)c4cccs4)CC3)c3ccccc23)cc1,i,nt
Nc1cc(C(F)(F)F)ccc1-n1cccc1,i,2.1
CSCC(=O)N1CCCC(N2CCN(c3cccc(C(F)(F)F)c3)CC2)C1 (centres undefined),-6.8*,-6.8
CC[C@H]1c2[nH]c3ccccc3c2C[C@H]2C(=O)N(c3ccc(F)cc3)C(=O)N21,i,nt
O=C(CN1C(=O)CC(c2ccccc2)=Nc2ccccc21)NCc1ccccc1,-5.6*,-5.6
CCN(CC)S(=O)(=O)c1cccc(NC(=O)COc2ccc(F)cc2Br)c1,-7.6*,-7.6
CCOC(=O)CNc1c(-c2ccc(O)cc2)nc2ccc(Cl)cn12,-5.7*,-5.7
COCCNC(=O)CN(C(=O)CCC(=O)Nc1ccccn1)c1cc(C)ccc1C,i,nt
CC(C)(C)NC(=O)NC(=O)CN1CCN(C(c2ccccc2)c2ccccc2)CC1,i,nt
O=C1CC(c2cccc(Cl)c2)CC(O)=C1C=NC1CCCC1 (centres undefined),-6.8*,-6.8
CCN1CCSc2ccc(C(=O)NCc3cc(Br)ccc3OC)cc21,i,nt
CC(C)(C)NC(=O)C(c1ccc(O)cc1)N(C(=O)CCC(=O)Nc1ccccn1)c1ccc(F)cc1 (centres undefined),i,0.16
Cn1cc(S(=O)(=O)N2CCCC(C(=O)O)C2)cn1 (centres undefined),i,1.1
CCC1CCCCN1C(=O)COc1c(Br)cc(Br)c2cccnc12 (centres undefined),-7.8*,-7.8
COc1cccc(CNC(=O)N2CCN(c3ccccc3Cl)CC2)c1,i,0.46
O=C1NC(c2ccccc2O)Nc2ccccc21 (centres undefined),i,nt
SMILES,KCNQ2 inh,KCNQ2 pot
CCCCNC(=O)Nc1ncn[nH]1,i,nt
Cc1ccccc1-c1nc(C#N)c(N2CCC(C)CC2)o1,-8.1*,-8.1
CCCCC(=O)OCc1nc(N)nc(Nc2ccccc2C)n1,i,1.1
CCn1c(C)c(C)c2cc(C(=O)N3CCc4ccccc4C3)ccc21,-6*,-6
COc1ccc(S(=O)(=O)N2CCC(c3cc(-c4cccc5ccccc45)n[nH]3)CC2)cc1,i,nt
O=C(/C=C/c1ccccc1)NCCS(=O)(=O)N1CCN(c2ccccc2F)CC1,i,nt
CCOC(=O)C1CCN(C(=O)Nc2cc(Cl)cc(Cl)c2)CC1,i,nt
Cc1sc2nc(-c3ccccn3)[nH]c(=O)c2c1-c1ccccc1,i,13*
COc1ccccc1CNC(=O)COC(=O)c1nc(Cl)ccc1Cl,i,1.1
O=C(c1ccc(-c2cccc(C(F)(F)F)c2)o1)N1CCCCCCC1,-6.2*,-6.2
Cc1ccc(Cl)cc1N1CCN(C(=O)C(C)n2ncn3cccc3c2=O)CC1 (centres undefined),-5.8*,-5.8
Cc1ccc(-n2ncc3c(SCc4ccccn4)ncnc32)c(C)c1,i,nt
CC1=CC(C)(C)N(C(=O)CSc2nnc(N)s2)c2cc(C)c(C)cc21,i,1
COc1ccccc1N1CC(C(=O)Nc2nnc(SC)s2)CC1=O (centres undefined),i,nt
CN1CCN(C(=O)CSc2nc(-c3ccco3)cc(C(F)(F)F)n2)CC1,i,0.86
CCOC(=O)C(C)Sc1ncc(OC)c(Sc2ccc(Cl)cc2)n1 (centres undefined),-8*,-8
CN(CCCC(=O)NCCc1ccccc1)S(=O)(=O)c1ccc([N+](=O)[O-])cc1,i,nt
CC(=O)c1c(C)nc2ccc(Br)cc2c1-c1ccccc1,-7.8*,-7.8
Cc1ccc(Cl)c(OCCCN(C)Cc2ccccc2)c1,i,nt
O=C(COC(=O)C1CCN(c2ccc(C(F)(F)F)cn2)CC1)Nc1ccc(Cl)cc1,i,2
CN(C)c1nc(C#N)nc(N(C)C)n1,i,1.9
O=C1NN(c2ccccc2)C(=O)/C1=C/c1coc2ccccc2c1=O,i,nt
COc1ccc(C2=Nc3ccc(Br)cc3C(c3ccccc3)N2CC(=O)NN)cc1 (centres undefined),i,7.8*
COc1ccccc1OCCNc1cc(N2CCCCC2)ccc1[N+](=O)[O-],i,nt
Cc1ccc(N2CC(C(=O)OCc3nc(N)nc(Nc4ccccc4C)n3)CC2=O)cc1 (centres undefined),i,0.86
SMILES,KCNQ2 inh,KCNQ2 pot
COc1c(C(=O)Nc2ccccc2N2CCOCC2)cc2ccccc2c1Br,-7.5*,-7.5
O=Cc1[nH]c2ccccc2c1N(C(=O)CCl)c1ccc([N+](=O)[O-])cc1,-12*,-12
CCN(CC(=O)Nc1ccccc1Br)C1CCCCC1,i,nt
Cc1ccc2nc(-c3ccc(N4C(=O)CC(N5CCN(CCO)CC5)C4=O)cc3)sc2c1 (centres undefined),-6.3*,-6.3
O=C(NC(=S)N1CCN(Cc2ccc3c(c2)OCO3)CC1)c1cccc(Br)c1,i,9.5*
CCCCn1c(SCC(N)=O)nc2c(sc3ccccc32)c1=O,i,0.35
CC(C)[C@H](NC(=O)CCCn1nnc2ccccc2c1=O)C(=O)O,i,0.06
O=C(Nc1ccccc1-c1ccccc1)c1ccccc1Br,-6.3*,-6.3
O=C(Nc1ccncc1)c1ccc(Cl)c(S(=O)(=O)N2CCCC2)c1,i,3.2
Cc1ccc(C(=O)N2c3ccc(F)cc3CCC2C)o1 (centres undefined),i,nt
Cc1ccccc1COC[C@H](CC(C)C)N1CCN(C(=O)c2cccc(C(F)(F)F)c2)CCC1=O,-6.9*,-6.9
Cc1nnc(SC/C=C/c2ccccc2)n(N)c1=O,i,1.5
CC(C)N(C(=O)COc1ccc(Br)cc1Cl)C(C)C,-5.7*,-5.7
Fc1ccc(-n2nnnc2-c2cnc(-c3cccs3)nc2C(F)(F)F)cc1,i,nt
COc1ccc(OC)c(-c2nc(C(=O)NCC3CCCO3)cc3c2[nH]c2ccccc23)c1 (centres undefined),i,nt
CC(OC(=O)c1ccccc1O)C(=O)Nc1cccc(Cl)c1 (centres undefined),i,nt
